Here are results for 42 sequences from article PMC7819943, “Rice protein-binding microarrays: a tool to detect cis-acting elements near promoter regions in rice”.

In all, about 68,000 sequences were measured (“fluorescence intensity (a.u.)”: median about 9,100, highest 2% from about 16,000 on). The sample holds the highest values, similar sequences and a random draw of the others, so the mix is not that of the screen.

The assay deals with OsWRKY34 (Oryza sativa, UniProt Q0JBA9 1-250). The assay can be described thus: protein-binding microarray (RPBM); PBS, 2% BSA, 51.3 ng/ul salmon testes DNA, 50 uM zinc acetate, 200 nM TF, 25 C, 1 h; high values mean tight binding. The following applies: protein: recombinant; tags: N-terminal polyhistidine and DsRed monomer fusion (pET32a); label: CyDye5-dUTP incorporated in the synthesized complementary strand; 3' TTTTT single-stranded linker to array surface; dsDNA, one strand shown. An outline of the steps: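 Using Ni–NTA, transcription factors fused N-terminally to polyhistidine and DsRed were purified after expression in E. coli BL21-CodonPlus. These were incubated at 200 nM with a blocked, double-stranded custom Agilent array for 1 h at 25 °C in a buffer containing 50 µM zinc acetate, and the array was washed. The binding signal is per-feature fluorescence intensity (arbitrary units) on an Axon 4000B scanner.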
Chain of OsWRKY34 (Q0JBA9 entry or part of it): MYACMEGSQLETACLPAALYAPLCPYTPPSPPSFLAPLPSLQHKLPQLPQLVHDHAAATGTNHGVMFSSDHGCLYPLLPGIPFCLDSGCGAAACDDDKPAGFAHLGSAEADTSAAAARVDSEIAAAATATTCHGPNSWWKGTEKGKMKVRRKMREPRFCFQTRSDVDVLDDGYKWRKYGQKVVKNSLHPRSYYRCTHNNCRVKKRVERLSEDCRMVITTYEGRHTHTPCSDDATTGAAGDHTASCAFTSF
Consider “CCTCTTCGAAGCCGTGAAATCTCAGCCGTCCATCCATGATCGGAGTCACCTAGTGCAG”, for which the binding signal was 9040 fluorescence intensity (a.u.).

In the case of “TTCCTCCGTTTTTTTTATTCCTGCAACTAAAAGGTATTCTCGGAGTCACCTAGTGCAG”, the binding signal was 8860 fluorescence intensity (a.u.). With “GTTAACTTTTGGTAGTTGCAGGGGTTCTATAGGTGGGCAGCGGAGTCACCTAGTGCAG” the figure was 8640 fluorescence intensity (a.u.); with “CACGTACGCCGCCGTGTCTCATCACGAGCTCGATCGTTTCCGGAGTCACCTAGTGCAG”, 8240 fluorescence intensity (a.u.). Then “CCCCAACCCGCCGCCAGCCACCGAGCTCGCCACCGTCTCCCGGAGTCACCTAGTGCAG”, with 8970 fluorescence intensity (a.u.); and “AATGTTATTACTATGCCTGGAACGTCACTTATGTATGTCTCGGAGTCACCTAGTGCAG”, with 10500 fluorescence intensity (a.u.). Take “ATTCGTGCTCAGTTGTTTCTTTTCCAACTCCGGCGTCCTCCGGAGTCACCTAGTGCAG”: the binding signal was 8150 fluorescence intensity (a.u.). With “GGGTTTGGGTTTTTAGGTTTGGGGAGTTGGGCTGTGTTTACGGAGTCACCTAGTGCAG” the figure was 22100 fluorescence intensity (a.u.); with “CTACGTGAGCTCGTTGCTGTGTCTCCTCTCTCTGCATCGCCGGAGTCACCTAGTGCAG”, 9690 fluorescence intensity (a.u.). On to “CTCCGTCCCTCCGTACCAGTTTAAATGCAGCCGTGGATTCCGGAGTCACCTAGTGCAG”, for which the binding signal was 8360 fluorescence intensity (a.u.). Then “ATAGGTAGATTGTTGGTGATGCTCTAAGGGTGGGTTTTGACGGAGTCACCTAGTGCAG”, with 13400 fluorescence intensity (a.u.); and “CACAACTATTTCTACTTTTATCATTCCTACCTTTTCTAATCGGAGTCACCTAGTGCAG”, with 8180 fluorescence intensity (a.u.). With “TTACTACTGCATTATCAAGTGTATCTTGCCATGTACTTCCCGGAGTCACCTAGTGCAG” the figure was 12100 fluorescence intensity (a.u.). With “TTTTTTTCTCTTTCTTTTTTCTTTTCTTCGTTTTCTTTCACGGAGTCACCTAGTGCAG” the figure was 9230 fluorescence intensity (a.u.); with “TTACACATTTCTTTTTCATCACTGCTGATATGTTATCCTTCGGAGTCACCTAGTGCAG”, 9940 fluorescence intensity (a.u.).

As to “TAGCTTTGGCACCTTGCGCGCGCGTACACAGCCGCTTAAGCGGAGTCACCTAGTGCAG”, the binding signal was 8550 fluorescence intensity (a.u.).

For “GGCGGGAGGCGCGGGCGGCGAGGTGCTCCTCTTCTCTCTCCGGAGTCACCTAGTGCAG”, the binding signal is 9060 fluorescence intensity (a.u.). As for “AATTTCGGAAGGGTTGGTTTAGGCAGTAATATTCTCCATTCGGAGTCACCTAGTGCAG”, the binding signal is 8280 fluorescence intensity (a.u.).

Take “CTCTTCATTTTTTTAATAGATAGCGTCGTTGACTTTTGAACGGAGTCACCTAGTGCAG”: the binding signal is 14800 fluorescence intensity (a.u.). With “GGGTTTGGGGATCGATTGATTTATAGGCTTTTTTGTTTTTCGGAGTCACCTAGTGCAG” the figure was 8810 fluorescence intensity (a.u.). Then “GGCGGCCAGATCCGGGGCTGGGGAGGCGACGGCGGCGGGGCGGAGTCACCTAGTGCAG”, with 8710 fluorescence intensity (a.u.).

Turning to “ATCATTTGTCTCGCGACGAAAACTTGCGTTGACCACCCACCGGAGTCACCTAGTGCAG”, the binding signal is 17500 fluorescence intensity (a.u.). With “ACTCTCTCCGTATTCGTATTTTAATGTATGACGCCGTTGACGGAGTCACCTAGTGCAG” the figure was 8550 fluorescence intensity (a.u.). As for “TTTTTCTCGTTTGCCGTGTCACCGCGTGAGTTGCGCGGGGCGGAGTCACCTAGTGCAG”, the binding signal was 11700 fluorescence intensity (a.u.). Consider “GCGGATGGAATGGCAAGGGAGGAAACTGGTGGGGTGGGAGCGGAGTCACCTAGTGCAG”, for which the binding signal is 8960 fluorescence intensity (a.u.).

As for “GGCGAGGCGAATGTGATGGGCTAAGTTTTGTCGTTGGCAACGGAGTCACCTAGTGCAG”, the binding signal was 8210 fluorescence intensity (a.u.). Then “ACACCGTTGACTTTTTAGCACATGTTGGACTGTTCGTCTTCGGAGTCACCTAGTGCAG”, with 39800 fluorescence intensity (a.u.). Then “ACTAACGAAATTACTACTTCGTAGGGGTAGGGGTGGCGTGCGGAGTCACCTAGTGCAG”, with 9370 fluorescence intensity (a.u.); and “TCTCTCCATCCATCCCTGCTGCTTCTCCATCTCGCATCTGCGGAGTCACCTAGTGCAG”, with 16700 fluorescence intensity (a.u.); and “CCGCCCTTAGACAGGCCCCGCCTCCGCCTCCGCGCCCACCCGGAGTCACCTAGTGCAG”, with 27800 fluorescence intensity (a.u.). With “AAACAAACACAGAGCTTCTCTCCTCTGTTCTCCTTCTCTGCGGAGTCACCTAGTGCAG”, the binding signal was 8090 fluorescence intensity (a.u.). In the case of “CCGTTGACATTTTATCTAACGTTTGACCATTCGTCTTATTCGGAGTCACCTAGTGCAG”, the binding signal is 15900 fluorescence intensity (a.u.). Then “TCCTGTGTTTTGCAATCCTCTGTTTTTACACTTGCATTCCCGGAGTCACCTAGTGCAG”, with 10400 fluorescence intensity (a.u.).

In the case of “CCTGTTTTTTGTTTTTGGTGGTGGTTCCGTCTCGGTTAATCGGAGTCACCTAGTGCAG”, the binding signal was 9840 fluorescence intensity (a.u.).

For “CTCGCTTCTTCTTCCTTCTTTCCGTCCTCGCCGCCCCGCGCGGAGTCACCTAGTGCAG”, the binding signal was 8470 fluorescence intensity (a.u.). As for “AATGTATTTGTCTTATGTTAAATATATTACTACTCTTTTTCGGAGTCACCTAGTGCAG”, the binding signal was 8080 fluorescence intensity (a.u.).

For “ATCAAATGGTCATTCCAACGGTTGTCCTGTGCTTTTGTAACGGAGTCACCTAGTGCAG”, the binding signal was 8020 fluorescence intensity (a.u.).

For the sequence “TCAGTAGCATTTCCGGGTCCCATCTATATGGACTAATTTTCGGAGTCACCTAGTGCAG”, the binding signal was 9100 fluorescence intensity (a.u.). Then “TATATCACATTTAATTATTTTTCCCATGTTCTTGTTTTAACGGAGTCACCTAGTGCAG”, with 9480 fluorescence intensity (a.u.); and “GTCCGCTGCTTTTCTCCCTTGTCGGTTATTTTACCTCTTCCGGAGTCACCTAGTGCAG”, with 18900 fluorescence intensity (a.u.); and “ATTATAAGTTGTTTCTTCTTAGGTTGTGTTTAGTTCCTTGCGGAGTCACCTAGTGCAG”, with 9250 fluorescence intensity (a.u.). For “CCCACCTCCACCTCCGCCGGCCGGTACGTTTATCCACTGACGGAGTCACCTAGTGCAG”, the binding signal was 9030 fluorescence intensity (a.u.).
